Inconclusive results are not listed. Entries that show only a call come without a potency. Calls of active or inactive are those of the source. Calls follow the shape of the dose curve; as a rule, active = well fitted cell-killing curve with a large enough effect; inconclusive = small, poorly fitted or top-dose-only effect, or effect the other way; inactive = no such curve, though single readings can be large or run the other way.
Test: Quantitative High-Throughput drug screen in 47 multiple myeloma cell lines against the NCATS MIPE library collection: JIM1_ECACC cell viability assay (AID 1918964)
Settings: JIM1 myeloma viability, CellTiter-Glo ATP luminescence, 48 h; series mostly up to 45.8 µM
Text: PI: Beverly A. Mock Ph.D.
Laboratory of Cancer Biology and Genetics,
Center for Cancer Research, National Cancer Institute,
National Institute of Health, Bethesda, Maryland
Drug resistance and disease progression are common in multiple myeloma (MM) patients, underscoring the need for new therapeutic combinations. […] We hypothesized that effective combinations would reduce MYC expression and enhance p16 activity. […] These preclinical data identify potentially useful drug combinations for evaluation in drug-resistant MM and reveal potential mechanisms of combined drug sensitivity.
Described herein is the primary MIPE qHTS used to cherrypick compounds. Validated compounds were then further tested for potential synergistic activiy.
[1] Peat TJ, Gaikwad SM, Dubois W, Gyabaah-Kessie N, Zhang S, Gorjifard S, Phyo Z, Andres M, Hughitt VK, Simpson RM, Miller MA, Girvin AT, Taylor A, Williams D, D'Antonio N, Zhang Y, Rajagopalan A, Flietner E, Wilson K, Zhang X, Shinn P, Klumpp-Thomas C, McKnight C, Itkin Z, Chen L, Kazandijian D, Zhang J, Michalowski AM, Simmons JK, Keats J, Thomas CJ, Mock BA. Drug combinations identified by high-throughput screening promote cell cycle transition and upregulate Smad pathways in myeloma. Cancer Lett. 2023 Aug 1;568:216284. doi: 10.1016/j.canlet.2023.216284. Epub 2023 Jun 24. PMID: 37356470; PMCID: PMC10408729.
SEQUENCE No. (e.g., 1, 2, 3, etc.); […] (e.g., Cells, Incubation, Reagent, etc.); VALUE and DESCRIPTION.
1; Cells; 5 uL; white, solid bottom 1536-well Greiner assay plate.
2; Compounds; 23 nL; Kalypsis pin tool (Wako USA) equipped with a 1536-well pin head to transfer to the assay plates.
3; Incubation; 48 hours; 37C incubation.
4; Reagent;5uL; CellTiter Glo (Promega).
5; Detector; 425V; Luminescence; Viewlux PerkinElmer.
NOTES (numbers refer to Sequence numbers above)
1. The cell-based screening methods employed in this study were like those previously published. Briefly, the corresponding myeloma cell lines were screened in 1,536-well plates with 500 cells, 5-uL per well for inhibition of cell viability (assessed by measuring ATP levels with CellTiterGlo).
2. NCATS MIPE 4.0 library of approved and investigational drugs were added using the Kalypsis pin tool. Wells treated with DMSO only for 100% viability and media only wells for 0% viability were used as controls.
3. The assay plates were covered and incubated for 48 hours in a 37C, 5% CO2 incubator with controlled humidity.
4. After 48 hours, CellTilter-GloTM luminescent substrate mix (Promega) reagent was added to the assay plate and plates we incubated for 5 min at room temperature.
5. Signal was measured as median relative luminescence units on a ViewLux (PerkinElmer) multiplate reader.
[1] Heske CM, Davis MI, Baumgart JT, Wilson K, Gormally MV, Chen L, Zhang X, Ceribelli M, Duveau DY, Guha R, Ferrer M, Arnaldez FI, Ji J, Tran HL, Zhang Y, Mendoza A, Helman LJ, Thomas CJ. Matrix Screen Identifies Synergistic Combination of PARP Inhibitors and Nicotinamide Phosphoribosyltransferase (NAMPT) Inhibitors in Ewing Sarcoma. Clin Cancer Res. 2017 Dec 1;23(23):7301-7311. doi: 10.1158/1078-0432.CCR-17-1121. Epub 2017 Sep 12. PMID: 28899971; PMCID: PMC6636827.
For `COC(=O)Nc1nc2ccc(Sc3ccccc3)cc2[nH]1`, the Potency was 0.833 µM (active). In the case of `O=C(O)c1cn(C2CC2)c2cc(N3CCNCC3)c(F)cc2c1=O`, the Potency is reported as “inactive”. For `Cc1cc(NS(=O)(=O)c2ccc(N)cc2)no1`, the Potency was “inactive”. For `CC[C@H](NC(C)C)[C@H](O)c1ccc(O)c2[nH]c(=O)ccc12`, the Potency was “inactive”. With `C[C@@H]1CN(c2c(F)c(N)c3c(=O)c(C(=O)O)cn(C4CC4)c3c2F)C[C@H](C)N1` the Potency was “inactive”. With `O=c1cc(O)c(Cl)c[nH]1` the Potency was 6.62 µM (active). In the case of `NNC(=O)c1ccncc1`, the Potency is reported as “inactive”. In the case of `CC(N)C12CC3CC(CC(C3)C1)C2` (stereo not given), the Potency is reported as “inactive”. With `CNS(=O)(=O)Cc1ccc2[nH]cc(CCN(C)C)c2c1` the Potency was “inactive”. In the case of `CCC(=O)O[C@]1(C(=O)SCF)[C@H](C)C[C@H]2[C@@H]3C[C@H](F)C4=CC(=O)C=C[C@]4(C)[C@@]3(F)[C@@H](O)C[C@@]21C`, the Potency is reported as “inactive”. With `CCOC(=O)[C@H](CCc1ccccc1)N[C@H]1CCc2ccccc2N(CC(=O)O)C1=O` the Potency was 9.35 µM (active). For `NC(=O)N1c2ccccc2CC(=O)c2ccccc21`, the Potency was “inactive”. For `CN(C)CCc1c[nH]c2ccc(C[C@H]3COC(=O)N3)cc12`, the Potency was “inactive”. In the case of `Nc1[nH]c(=O)ncc1F`, the Potency is reported as “inactive”. For `COc1cc([C@@H]2c3cc4c(cc3[C@H](O)[C@H]3COC(=O)[C@H]23)OCO4)cc(OC)c1OC`, the Potency was “inactive”. In the case of `CC1=NN(c2ccccc2)C(=O)C1`, the Potency is reported as “inactive”. For `CCc1cc(C(N)=S)ccn1`, the Potency was “inactive”. In the case of `COc1ccc2c(c1)c(CC(=O)OCC(=O)O)c(C)n2C(=O)c1ccc(Cl)cc1`, the Potency is reported as “inactive”. With `NC(=O)c1cccnc1` the Potency was “inactive”. In the case of `CCN[C@H]1C[C@H](C)S(=O)(=O)c2sc(S(N)(=O)=O)cc21`, the Potency is reported as “inactive”. For `CNNCc1ccc(C(=O)NC(C)C)cc1`, the Potency was “inactive”. With `CC(C)C[C@H](NC(=O)[C@H](CCc1ccccc1)NC(=O)CN1CCOCC1)C(=O)N[C@@H](Cc1ccccc1)C(=O)N[C@@H](CC(C)C)C(=O)[C@@]1(C)CO1` the Potency was 0.0074 µM (active). In the case of `CC(C)(C)NC(=O)[C@H]1CC[C@H]2[C@@H]3CC[C@H]4NC(=O)C=C[C@]4(C)[C@H]3CC[C@]12C`, the Potency is reported as “inactive”. With `N[C@@H](Cc1ccc(O)c(O)c1)C(=O)O` the Potency was “inactive”. For `Cc1oc(=O)oc1CN1CCN(c2cc3c(cc2F)c(=O)c(C(=O)O)c2n3C(C)S2)CC1` (stereo not given), the Potency was “inactive”. For `C[C@@H]1C[C@H]2[C@@H]3CCC4=CC(=O)C=C[C@]4(C)[C@@]3(Cl)[C@@H](O)C[C@]2(C)[C@@]1(OC(=O)c1ccco1)C(=O)CCl`, the Potency was 7.43 µM (active). For `COc1cc(NCc2ccc3nc(N)nc(N)c3c2C)cc(OC)c1OC`, the Potency was 2.96 µM (active). For `Nc1nc(F)nc2c1ncn2[C@@H]1O[C@H](CO)[C@@H](O)[C@@H]1O`, the Potency was 0.0935 µM (active). With `CCN(CC)CCn1c(=O)c(Cc2ccc(OC)cc2)nc2ccccc21` the Potency was “inactive”. For `CCN1CCCC1CNC(=O)c1cc(S(N)(=O)=O)ccc1OC` (stereo not given), the Potency was “inactive”. In the case of `CCCc1cc(C(N)=S)ccn1`, the Potency is reported as “inactive”. With `CCCN[C@H]1CCc2nc(N)sc2C1` the Potency was “inactive”. In the case of `C[C@@H](CN1CC(=O)NC(=O)C1)N1CC(=O)NC(=O)C1`, the Potency is reported as “inactive”. With `NC(=O)c1ccc2[nH]ccc2c1` the Potency was “inactive”. For `Cn1nnc2c(C(N)=O)ncn2c1=O`, the Potency was “inactive”. With `Cc1ccnc2c1NC(=O)c1cccnc1N2C1CC1` the Potency was “inactive”. In the case of `COC(c1ccccc1)(c1ccccc1)[C@H](Oc1nc(C)cc(C)n1)C(=O)O`, the Potency is reported as “inactive”. With `O=C(O)c1ccc(-n2nc(-c3ccccc3O)nc2-c2ccccc2O)cc1` the Potency was 18.7 µM (active). With `CCC(C)(C)c1ccc(CC(C)CN2C[C@@H](C)O[C@@H](C)C2)cc1` (stereo not given in full) the Potency was “inactive”. With `COc1ccccc1OCC(O)COC(N)=O` (stereo not given) the Potency was “inactive”.
Potency is read from the fitted curve at half-maximal effect.
